# According to PubChem BioAssay (NCI):
# This is part of a sample that, as a whole, favours compounds with a hit. Of some 83,000 tested, about 20% had one in any assay.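 Plates (96-well) were seeded with cells, treated with compound at one concentration, and incubated for 48 hours before percent growth was determined.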 Unmarked numbers belong to inactive results. The source made the active and inactive calls. How the source made its calls: active means growth percent below 10; inactive means the rest.
# Tested on: HCC-2998 colon
# Assay: NCI-60 one-dose screen, 48 h (100 = growth as untreated, 0 = no growth, -100 = all killed)
# Details: 10 µM unless noted
row,Structure (SMILES),growth
1,CCCC(=O)N1CCCCC1CC (stereo not given),115%
2,Cc1nn(-c2ccc(Cl)cc2)c(=O)n1CCn1cnc2ccccc21,104%
3,COC(=O)[C@]12CC[C@@H](C)[C@H](C)[C@@H]1C1=CC[C@@H]3[C@@]4(C)C[C@@H](OC(C)=O)[C@H](O)[C@@](C)(CO)[C@@H]4[C@H](O)C[C@@]3(C)[C@]1(C)CC2,-87.8% (active)
4,Cn1cc(-c2nc(-c3c[nH]c4ncccc34)cs2)c2ccccc21,32.6%
5,O=C1C=Cc2ncccc2C1=O,110%
6,COCCNC1=C(Cl)C(=O)c2ccccc2C1=O,95%
7,COc1ccc(O)c(-c2cc(-c3ccc(Cl)cc3)c(C#N)c(=O)[nH]2)c1,70.6%
8,C/C(=N\Nc1cc(C)c2cc(C)ccc2n1)c1ccccn1,-25.9% (active)
9,COC(=O)C(N)CSC(c1ccccc1)(c1ccccc1)c1ccccc1 (stereo not given),12.9%
10,CCCCCCCC(=O)SCC/C=C/[C@@H]1CC(=O)NCc2cccc(n2)CN(Cc2ccc3ccccc3c2)CC(=O)N[C@@H](C(C)C)C(=O)O1,49.5%
11,C=C(C)[C@@H]1CC[C@]2(CN)CC[C@]3(C)[C@H](CC[C@@H]4[C@@]5(C)CCC(=O)NC(C)(C)[C@@H]5CC[C@]43C)[C@@H]12,97.7%
12,CC(=O)O[C@@H]1CCN2C(=O)N(C)c3ccccc3[C@@H]2C1,104%
13,Cc1cc(N(CCCNc2ccnc3cc(Cl)ccc23)Cc2ccco2)nc(Cl)n1,75.2%
14,O=S(=O)(NCCNc1cc(-c2cn(-c3ccccc3)nc2-c2cccc(O)c2)ccn1)c1ccc(Cl)cc1,-42.8% (active)
15,Cn1c(=O)c2c(nc(N3CCCC3)n2C)n(C)c1=O,108%
16,O=C1NC(=Nc2ccc(S(=O)(=O)Nc3nccs3)cc2)S/C1=C\c1coc2ccccc2c1=O,99.1%
17,O=C(c1ccccc1)C(CN1CCOCC1)c1ccccc1 (stereo not given),54.4%

# Tested on: KM12 colon
# Assay: as above
# Details: 10 µM unless noted
row,Structure (SMILES),growth
1,CCCNc1nc(N(C)O)nc(N(C)O)n1,41.5%
2,Brc1ccc(Cn2nnnc2-c2ccn(-c3ccccc3)n2)cc1,80.6%
3,CC(C)(C)CC(C)(C)c1ccc(OCCOCC[N+](C)(C)CC(=O)[O-])cc1,112%
4,CN(C)c1ccc(N)c2ccccc12,62.7%
5,O=C1c2ccccc2C(=Cc2ccccc2)c2ccccc21,-26.6% (active)
6,COC(=O)[C@]12CC[C@@H](C)[C@H](C)[C@@H]1C1=CC[C@@H]3[C@@]4(C)C=C(O)C(=O)C(C)=C4CC[C@@]3(C)[C@]1(C)CC2,30.3%
7,Cn1cnc2c1c(=O)n(CCC(=O)Nc1ccc(F)cc1)c(=O)n2C,102%
8,COC1=C(Br)C(=O)C(OC)=C(Br)C1=O,101%
9,N#C/C(=C\c1ccc(-c2ccc(F)cc2)o1)c1nc(-c2ccco2)cs1,60.6%
10,Nc1nc(N)c2nc3c(nc2n1)CCCCCCCCCC3,61.4%
11,COc1ccc(-n2c(/C=C/c3ccc(O)c(OC)c3)cc(/C=C/c3ccc(O)c(OC)c3)nc2=O)cc1,42%
12,NC(=O)[C@@H]1CC2CCC1C2 (stereo not given in full),102%
13,COc1cccc(-c2nn(-c3ccccc3)cc2-c2ccnc(NCCNS(=O)(=O)c3ccc(Cl)cc3)c2)c1,28.5%
14,C=C1C(=O)O[C@H]2[C@H]1CC/C(COC(=O)NCc1cc3ccccc3[nH]1)=C\CC[C@@]1(C)O[C@@H]21,81%
15,[B-][N+](CC)(CC)c1ccccc1,105%
16,Cc1nn2c(-c3nc4cc(Cl)c(Cl)cc4[nH]3)c(-c3ccc(F)cc3)nc2s1,39.3%
17,O=C1C=C(C(O)c2ccc(O)cc2)C(=O)c2ccccc21 (stereo not given),107%
18,CCCC(=O)N1CCCCC1CC (stereo not given),108%
19,Cc1nn(-c2ccc(Cl)cc2)c(=O)n1CCn1cnc2ccccc21,121%

row,Structure (SMILES),growth
1,COC(=O)[C@]12CC[C@@H](C)[C@H](C)[C@@H]1C1=CC[C@@H]3[C@@]4(C)C[C@@H](OC(C)=O)[C@H](O)[C@@](C)(CO)[C@@H]4[C@H](O)C[C@@]3(C)[C@]1(C)CC2,-84.2% (active)
2,O=C(/C=C\c1ccc2c(c1)OCO2)/C=C/c1ccc2c(c1)OCO2,8.55% (active)
3,Cn1cc(-c2nc(-c3c[nH]c4ncccc34)cs2)c2ccccc21,12.9%
4,O=C1C=Cc2ncccc2C1=O,104%
5,COCCNC1=C(Cl)C(=O)c2ccccc2C1=O,83.3%
6,COc1ccc(O)c(-c2cc(-c3ccc(Cl)cc3)c(C#N)c(=O)[nH]2)c1,57.6%
7,C/C(=N\Nc1cc(C)c2cc(C)ccc2n1)c1ccccn1,-46.9% (active)
8,COC(=O)C(N)CSC(c1ccccc1)(c1ccccc1)c1ccccc1 (stereo not given),17.6%
9,CCCCCCCC(=O)SCC/C=C/[C@@H]1CC(=O)NCc2cccc(n2)CN(Cc2ccc3ccccc3c2)CC(=O)N[C@@H](C(C)C)C(=O)O1,38.8%
10,C=C(C)[C@@H]1CC[C@]2(CN)CC[C@]3(C)[C@H](CC[C@@H]4[C@@]5(C)CCC(=O)NC(C)(C)[C@@H]5CC[C@]43C)[C@@H]12,81%
11,CC(=O)O[C@@H]1CCN2C(=O)N(C)c3ccccc3[C@@H]2C1,116%
12,Cc1cc(N(CCCNc2ccnc3cc(Cl)ccc23)Cc2ccco2)nc(Cl)n1,65.7%
13,O=S(=O)(NCCNc1cc(-c2cn(-c3ccccc3)nc2-c2cccc(O)c2)ccn1)c1ccc(Cl)cc1,19.4%
14,Cn1c(=O)c2c(nc(N3CCCC3)n2C)n(C)c1=O,101%
15,Cn1cc(-c2csc(-c3cn(CCN)c4ccc(F)cc34)n2)c2cccnc21,47.7%
16,CC1=NN(c2ccc(S(=O)(=O)O)cc2Cl)C(=O)C1,137%
17,CC(CNc1nc(Nc2ccc(Cl)c(Cl)c2)nc(C(Cl)(Cl)Cl)n1)N(C)C (stereo not given),-88.4% (active)
18,O=C1NC(=Nc2ccc(S(=O)(=O)Nc3nccs3)cc2)S/C1=C\c1coc2ccccc2c1=O,113%
19,O=C(c1ccccc1)C(CN1CCOCC1)c1ccccc1 (stereo not given),20.8%
